Source: PubChem BioAssay (Tox21)
Records with an inconclusive call do not appear. Where a call stands in place of a potency, no number is given. Unmarked numbers belong to inactive results. Calls of active or inactive are those of the source. Calls come from the whole dose curve; as a rule, active = well fitted cell-killing curve with a large enough effect in the repeat runs; inconclusive = weak or mixed curves, or effect the other way; inactive = flat fitted curve, though single readings scatter.
Potency is the fitted concentration of half-maximal effect.

Assay: qHTS assay to identify small molecule agonists of the estrogen receptor beta (ER-beta) signaling pathway - cell viability counter screen (AID 1259380); note: nearly all actives have a fitted effect of over 30% in size
Conditions: ER-beta-bla HEK293T viability, CellTiter-Glo luminescence, 16 h; series mostly up to 92.4 µM
Source text: National Center for Advancing Translational Sciences [NCATS]
NIH Chemical Genomics Center [NCGC]
U.S. Environmental Protection Agency [EPA]
National Institutes of Environmental Health Sciences [NIEHS]
National Toxicology Program [NTP]
U.S. Food and Drug Administration [FDA]
Estrogen receptor (ER), a nuclear hormone receptor, plays an important role in development, metabolic homeostasis and reproduction. Two subtypes of ER, ER-alpha and ER-beta, have similar expression patterns with some uniqueness in both types. Endocrine disrupting chemicals (EDCs) and their interactions with steroid hormone receptors like ER causes disruption of normal endocrine function. To identify the compounds that activate ER signaling, an ER beta-UAS-bla GripTite cell line (Life Technologies, Madison, WI, USA) containing a beta-lactamase reporter gene under the control of an UAS response element was used to screen Tox21 10K compound library. The cytotoxicity of the Tox21 compound library against the ER-beta-bla cell line was tested in parallel by measuring the cell viability using CellTiter-Glo assay in the same wells.
Tox21 Assay Protocol Summary:
ER-beta-UAS-bla HEK293T cells were dispensed at 2,000 cells/5 uL of assay medium containing 2% charcoal stripped FBS per well into black wall/clear-bottom 1536-well plates using a Multidrop Combi (ThermoFisher Scientific, Waltham, MA) dispenser. After the assay plates were incubated at a 37C and 5% CO2 for 6 hr, 23 nL of compounds dissolved in DMSO, positive controls or DMSO only was transferred to the assay plate by a Pintool station (Kalypsys, San Diego, CA). The plates were incubated at 37C and 5% CO2 for 16 hr. Then 1 uL of LiveBLAzerTM B/G FRET substrate was added using a BioRAPTR FRD (Flying Reagent Dispenser, Aurora Discovery, San Diego, CA) and then the plates were incubated at room temperature for 2 hours, and fluorescence intensity was measured by an Envision plate reader (PerkinElmer, Shelton, CT). For cell viability readout that measures cytotoxicity, 4 uL/well of CellTiter-Glo reagent was added into the assay plates using a FRD. After 30 min incubation at room temperature, the luminescence intensity in the plates was measured using a ViewLux (PerkinElmer) plate reader.
For `CC(C)=CC(=O)O`, the Potency was “inactive”.
For `N#CCN(CC#N)CCN(CC#N)CC#N`, the Potency was “inactive”.
With `Cc1ccc(N)cc1[N+](=O)[O-]` the Potency was “inactive”.
With `CC(C)CCOC(=O)CC(C)C` the Potency was “inactive”.
In the case of `O=Cc1ccccc1[N+](=O)[O-]`, the Potency is reported as “inactive”.
In the case of `Cc1ncc(CSSCc2cnc(C)c(O)c2CO)c(CO)c1O`, the Potency is reported as “inactive”.
For `Cc1nccn1CC1CCc2c(c3ccccc3n2C)C1=O` (stereo not given), the Potency was “inactive”.
For `CC1=CC(=O)CCC1`, the Potency was “inactive”.
For `CC(C)N1C(=O)c2ccccc2C1=O`, the Potency was “inactive”.
For `CCCCCCCCCCC1CO1` (stereo not given), the Potency was “inactive”.
For `CCCC=O`, the Potency was “inactive”.
In the case of `COC(=O)c1ccc(C(=O)OC)c(C(=O)OC)c1`, the Potency is reported as “inactive”.
For `O=S(=O)(O)c1ccccc1O`, the Potency was “inactive”.
In the case of `COC(C(=O)O)c1ccccc1` (stereo not given), the Potency is reported as “inactive”.
In the case of `CCCCC1CCCCC(=O)O1` (stereo not given), the Potency is reported as “inactive”.
With `OC/C=C/c1ccccc1` the Potency was “inactive”.
For `CC1=CCC2C(C1)C2(C)C` (stereo not given), the Potency was “inactive”.
For `CN(C)N=Nc1ccccc1`, the Potency was “inactive”.
With `CC(C)(O)c1ccccc1` the Potency was “inactive”.
With `C=C(C)C(=O)OCCCCCCCCCCCCCCCCCC` the activity change, negative = cytotoxicity was -0.0598% [at 19 µM].
For `CO`, the Potency was “inactive”.
For `O=C1C(CCS(=O)c2ccccc2)C(=O)N(c2ccccc2)N1c1ccccc1` (stereo not given), the Potency was “inactive”.
For `CCCc1ccc(N)cc1`, the Potency was “inactive”.
In the case of `COC[C@H](c1ccc(C(F)(F)F)cc1)N1CCN(C2(C)CCN(C(=O)c3c(C)ncnc3C)CC2)C[C@H]1C`, the Potency is reported as 2.66 µM (active).
In the case of `Nc1ncnc2c1ncn2Cc1c(F)cccc1Cl`, the Potency is reported as “inactive”.
For `O=C(O)c1cccc(C(=O)O)n1`, the Potency was “inactive”.
In the case of `C1COCCO1`, the Potency is reported as “inactive”.
With `NCC[C@H](O)C(=O)N[C@@H]1C[C@H](N)[C@@H](O[C@H]2O[C@H](CN)[C@@H](O)[C@H](O)[C@H]2O)[C@H](O)[C@H]1O[C@H]1O[C@H](CO)[C@@H](O)[C@H](N)[C@H]1O` the activity change, negative = cytotoxicity was 1.09% [at 0.349 µM].
In the case of `COCc1ccc(COC)cc1`, the Potency is reported as “inactive”.
With `N#CC1(O)CCCCC1` the Potency was “inactive”.
For `OCCCCCCO`, the Potency was 55.1 µM (active).
With `CCCCc1ccc2cccc(S(=O)(=O)O)c2c1` the Potency was “inactive”.
With `CCC(C)(C)C1CCC(OC)CC1` (stereo not given) the Potency was “inactive”.
For `CC1(C)OC(=O)Nc2ccc(Br)cc21`, the Potency was “inactive”.
For `OC1OC[C@@H](O)[C@H](O)[C@H]1O` (stereo not given in full), the Potency was “inactive”.
With `COC(=O)CCCCCCCCC(=O)OC` the Potency was “inactive”.
In the case of `COc1cccc(OC)c1`, the Potency is reported as “inactive”.
For `c1ccc(SCCSc2ccccc2)cc1`, the Potency was “inactive”.
In the case of `CC(O)CN(CCCN(C)C)CCCN(C)C` (stereo not given), the Potency is reported as “inactive”.
With `OCC(O)[C@@H](O)[C@H](O)[C@H](O)CO[C@H]1O[C@H](CO)[C@@H](O)[C@H](O)[C@H]1O` (stereo not given in full) the Potency was “inactive”.
